Values joined by “and” are separate entries in the source; they are usually repeats but may differ in a detail not shown here. Equal values may be shown once. Inconclusive results are not listed. Where a structure was tested more than once in an assay, its records may differ in their call. Active and inactive are the calls of the source. How the source made its calls, unless noted: active means hit-call score of the fitted dose curve at least 0.9, where 1 is the maximum; inactive means score below 0.9.
How the values were obtained:
[1] = molecular target: Nuclear respiratory factor 1 (Homo sapiens) (UniProt Q16656); assay: ATG_NRF1_CIS: Attagene CIS-FACTORIAL HepG2 Assay for human Nuclear Respiratory Factor 1 (NRF1) Orphan Gene (AID 2282987); conditions: HepG2 NRF1 cis-element reporter, Attagene multiplex; actives raise or lower the signal
In short: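 Reporter mRNA induction or loss in HepG2 cells after 24 h dosing; cis-regulated reporter constructs report endogenous transcription-factor activity. Quantified by RT-PCR/capillary electrophoresis fluorescence, DMSO-referenced.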

[2] = ATG_NFI_CIS: Attagene CIS-FACTORIAL HepG2 Assay for human Nuclear Factor I (NFI) (AID 2282989); conditions: HepG2 cis-regulatory reporter, NFI response element transcription; actives raise or lower the signal
In short: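 After transient transfection of HepG2 with cis-promoter reporter constructs and 24 h dosing, RNA is reverse-transcribed, amplified, 6-FAM end-labelled and HpaI-digested before capillary analysis. Bidirectional curve fitting against DMSO.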

[3] = molecular target: Myc proto-oncogene protein (Homo sapiens) (UniProt P01106); assay: ATG_Myc_CIS: Attagene CIS-FACTORIAL HepG2 Assay for human Myelocytomatosis (Myc) Proto-Oncogene Transcription Factor (AID 2282990); conditions: HepG2, Attagene cis-reporter transcription factor activity; actives raise or lower the signal
In short: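 Multiplexed cis-reporter transcription in HepG2 cells after 24 h chemical treatment. Reporter mRNA measured by RT-PCR and capillary electrophoresis fluorescence; activity fitted bidirectionally against DMSO control.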

[4] = ATG_NF_kB_CIS: Attagene CIS-FACTORIAL HepG2 Assay for human Nuclear Factor Kappa B (NF-kB) (AID 2282991); conditions: HepG2 Attagene cis-factorial NF-kB reporter mRNA; actives raise or lower the signal
In short: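 DMSO served as negative control and baseline for bidirectional curve fitting. Transiently transfected HepG2 cells were dosed for 24 h, then reporter transcripts were measured by RT-PCR with capillary electrophoresis detection.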

[5] = ATG_NRF2_ARE_CIS: Attagene CIS-FACTORIAL HepG2 Assay for human Nuclear Factor Erythroid 2 Related Factor 2 (NFR2) response to Antioxidant Response Elements (ARE) (AID 2282992); conditions: HepG2 Attagene ARE/NRF2 reporter, transcription factor activity; actives raise or lower the signal
In short: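 Fluorescence intensity of reporter-specific cDNA fragments, separated by capillary electrophoresis, reflects mRNA induction in transfected HepG2 cells at 24 h. Activity is fitted bidirectionally, DMSO serving as baseline.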

[6] = ATG_Oct_MLP_CIS: Attagene CIS-FACTORIAL HepG2 Assay for human Octamer-Binding Transcription Factor (Oct) (AID 2282993); conditions: HepG2 Attagene cis-factorial Oct reporter, mRNA; actives raise or lower the signal
In short: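 Cells of the HepG2 line express promoter-controlled reporter sequences whose mRNA levels, after 24 h treatment, are measured by RT-PCR and capillary electrophoresis. Increases and decreases are scored relative to DMSO.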

[7] = BSK_3C_uPAR: BioMAP Diversity Plus: 3C Assay for Urokinase-type plasminogen activator receptor (uPAR) Biomarker Activity (AID 2282998); conditions: BioMAP 3C HUVEC, uPAR biomarker ELISA; actives raise or lower the signal
In short: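 Endothelial primary cells of human umbilical vein origin received test chemical; 24 h later uPAR was assayed by ELISA. Fitting was bidirectional, DMSO as negative control.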

[8] = BSK_4H_Eotaxin3: BioMAP Diversity Plus: 4H Assay for Eotaxin 3 Biomarker Activity (AID 2283000); conditions: primary human endothelial cells (HUVEC); actives raise or lower the signal
In short: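 Eotaxin-3 (CCL26) levels were measured by ELISA in HUVEC primary cultures 24 h post-dosing. Gain or loss of signal was fitted in both directions, with DMSO serving as baseline and negative control.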

[9] = molecular target: human Peroxisome Proliferator-activated Receptor alpha (PPARa), PPARA (gene 5465) (UniProt Q07869); assay: ATG_PPARa_TRANS: Attagene TRANS-FACTORIAL HepG2 Assay for human Peroxisome Proliferator-activated Receptor alpha (PPARa) (AID 2283001; active means hit-call score of the fitted dose curve at least 0.9, where 1 is the maximum;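 on AC50: potency for gain of reporter signal over DMSO so agonist or activator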)
In short: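 Exposure: 24 h, transiently transfected HepG2 cells. Endpoint: GAL4-UAS reporter mRNA, RT-PCR with capillary electrophoresis fluorescence. Baseline: DMSO; increases fitted.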

[10] = molecular target: human Peroxisome Proliferator-activated Receptor delta (PPARd), PPARD (gene 5467) (UniProt Q03181); assay: ATG_PPARd_TRANS: Attagene TRANS-FACTORIAL HepG2 Assay for human Peroxisome Proliferator-activated Receptor delta (PPARd) (AID 2283002; active means hit-call score of the fitted dose curve at least 0.9, where 1 is the maximum)
In short: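 Multiplexed trans-activation format: HepG2 liver cells expressing exogenous NR-Gal4 chimeras and GAL4-UAS reporters were exposed for 24 h. Reporter mRNA was detected by RT-PCR with capillary electrophoresis fluorescence; activity fitted as gain of signal relative to DMSO.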

[11] = read-out: Intercellular Adhesion Molecule 1 (ICAM1), ICAM1 (gene 3383); assay: BSK_3C_ICAM1: BioMAP Diversity Plus: 3C Assay for Intercellular Adhesion Molecule 1 (ICAM1) Biomarker Activity (AID 2283003); conditions: primary human endothelial cells (HUVEC); actives raise or lower the signal
In short: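 ELISA read-out of ICAM-1; HUVEC (primary human), 3C system, 24 h post-dosing; bidirectional fit vs DMSO baseline.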

[12] = molecular target: Peroxisome proliferator-activated receptor gamma (Homo sapiens) (UniProt P37231); assay: ATG_PPARg_TRANS: Attagene TRANS-FACTORIAL HepG2 Assay for human Peroxisome Proliferator-activated Receptor-gamma (PPARg) (AID 2283007; active means hit-call score of the fitted dose curve at least 0.9, where 1 is the maximum)
In short: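 Chimeric NR-Gal4 transactivation is measured in transiently transfected HepG2 cells by reporter mRNA induction at 24 h. Detection uses RT-PCR with fluorescent labelling and capillary electrophoresis; DMSO defines baseline.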

[13] = molecular target: Nuclear receptor subfamily 1 group I member 2 (Homo sapiens) (UniProt O75469); assay: ATG_PXR_TRANS: Attagene TRANS-FACTORIAL HepG2 Assay for human Pregnane X Receptor (PXR) (AID 2283008; active means hit-call score of the fitted dose curve at least 0.9, where 1 is the maximum)
In short: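 Transient HepG2 transfectants carrying multiplexed reporter transcription units; PXR activity read through a Gal4 chimera. 24 h exposure. RT-PCR/CE fluorescence; upward curve fit referenced to DMSO.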

[14] = molecular target: human Retinoic Acid Receptor gamma (RARg), RARG (gene 5916) (UniProt P13631); assay: ATG_RARg_TRANS: Attagene TRANS-FACTORIAL HepG2 Assay for human Retinoic Acid Receptor gamma (RARg) (AID 2283009; active means hit-call score of the fitted dose curve at least 0.9, where 1 is the maximum;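 on AC50: AC50 is for reporter induction above DMSO meaning RARg activation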)
In short: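 Readout: reporter transcript levels via RT-PCR, 6-FAM primer-extension labelling, HpaI digestion and capillary electrophoresis. Cells: HepG2 carrying transfected RARg-GAL4 chimera plus UAS reporter set. Dosing 24 h; DMSO negative control.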

[15] = molecular target: Cellular tumor antigen p53 (Homo sapiens) (UniProt P04637); assay: ATG_p53_CIS: Attagene CIS-FACTORIAL HepG2 Assay for human p53 Transcription Factor (AID 2282994); conditions: HepG2 p53 cis-element reporter, Attagene mRNA; actives raise or lower the signal
In short: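 Transiently transfected HepG2 (multiple cis reporter transcription units); exposure 24 h; reporter RNA via RT-PCR, 6-FAM extension, 2 h HpaI digest at 37 C, CE detection; DMSO baseline.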

[16] = molecular target: human Retinoic Acid Receptor beta (RARb), RARB (gene 5915) (UniProt P10826); assay: ATG_RARb_TRANS: Attagene TRANS-FACTORIAL HepG2 Assay for human Retinoic Acid Receptor beta (AID 2283004; active means hit-call score of the fitted dose curve at least 0.9, where 1 is the maximum)
In short: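 HepG2 cells were transiently transfected with GAL4-UAS reporter units that report activity of exogenous chimeric NR-Gal4 proteins, then exposed to compound for 24 h. Reporter mRNA was quantified by RT-PCR with capillary electrophoresis fluorescence, as gain of signal over DMSO.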

[17] = molecular target: Retinoic acid receptor alpha (Homo sapiens) (UniProt P10276); assay: ATG_RARa_TRANS: Attagene TRANS-FACTORIAL HepG2 Assay for human Retinoic Acid Receptor alpha (RARa) (AID 2283005; active means hit-call score of the fitted dose curve at least 0.9, where 1 is the maximum)
In short: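 HepG2 cells transiently transfected with multiple reporter units expressing chimeric RARα-GAL4 fusion, with GAL4-UAS-driven reporters. After 24 h compound exposure, reporter mRNA induction quantified by RT-PCR and capillary electrophoresis with fluorescent labeling; gain-of-signal fitted relative to DMSO control.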

[18] = BSK_3C_VCAM1: BioMAP Diversity Plus: 3C Assay for Vascular cell adhesion molecule 1 (VCAM1) Biomarker Activity (AID 2282999); conditions: BioMAP 3C HUVEC, VCAM1 ELISA, cytokine-stimulated; actives raise or lower the signal
In short: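 Vascular primary endothelium (human umbilical vein) was exposed to chemicals and assayed 24 h later. VCAM-1 levels came from ELISA, with DMSO serving as baseline for bidirectional fitting.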

[19] = BSK_3C_TissueFactor: BioMAP Diversity Plus: 3C Assay for Tissue Factor Biomarker Activity (AID 2282997); conditions: BioMAP 3C HUVEC, tissue factor biomarker readout; actives raise or lower the signal
In short: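 Tissue Factor measured by ELISA, 24 h after treatment of primary HUVEC in the BioMAP 3C setting.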

[20] = BSK_3C_Proliferation: Cell Proliferation Assessment in the BioMAP Diversity Plus: 3C Assay (AID 2283006); conditions: primary human endothelial cells (HUVEC);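 further: potency may reflect either rise or fall in cell number versus DMSO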
In short: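 HUVEC, sub-confluent; 48 h chemical exposure; 10% TCA fix, 0.1% SRB stain, A560 total protein. Gain or loss of signal fitted both directions vs DMSO control.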

Measured: AC50

human Retinoic Acid Receptor beta (RARb), RARB (gene 5915), sequence (P10826 whole entry, looked up, the tested form may be a part): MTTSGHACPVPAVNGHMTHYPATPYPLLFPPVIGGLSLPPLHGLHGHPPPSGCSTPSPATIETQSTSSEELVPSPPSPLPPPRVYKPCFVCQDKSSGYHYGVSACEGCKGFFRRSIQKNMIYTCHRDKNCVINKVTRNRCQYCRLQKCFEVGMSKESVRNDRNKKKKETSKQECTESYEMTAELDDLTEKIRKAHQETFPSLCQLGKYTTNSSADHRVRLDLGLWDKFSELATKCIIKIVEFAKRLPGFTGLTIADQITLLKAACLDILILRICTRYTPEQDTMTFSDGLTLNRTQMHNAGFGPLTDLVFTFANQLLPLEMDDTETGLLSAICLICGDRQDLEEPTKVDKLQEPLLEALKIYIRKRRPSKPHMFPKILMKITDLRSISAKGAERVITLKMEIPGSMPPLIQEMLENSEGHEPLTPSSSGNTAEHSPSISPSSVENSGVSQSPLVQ
Peroxisome proliferator-activated receptor gamma (Homo sapiens), sequence (P37231 whole entry, looked up, the tested form may be a part): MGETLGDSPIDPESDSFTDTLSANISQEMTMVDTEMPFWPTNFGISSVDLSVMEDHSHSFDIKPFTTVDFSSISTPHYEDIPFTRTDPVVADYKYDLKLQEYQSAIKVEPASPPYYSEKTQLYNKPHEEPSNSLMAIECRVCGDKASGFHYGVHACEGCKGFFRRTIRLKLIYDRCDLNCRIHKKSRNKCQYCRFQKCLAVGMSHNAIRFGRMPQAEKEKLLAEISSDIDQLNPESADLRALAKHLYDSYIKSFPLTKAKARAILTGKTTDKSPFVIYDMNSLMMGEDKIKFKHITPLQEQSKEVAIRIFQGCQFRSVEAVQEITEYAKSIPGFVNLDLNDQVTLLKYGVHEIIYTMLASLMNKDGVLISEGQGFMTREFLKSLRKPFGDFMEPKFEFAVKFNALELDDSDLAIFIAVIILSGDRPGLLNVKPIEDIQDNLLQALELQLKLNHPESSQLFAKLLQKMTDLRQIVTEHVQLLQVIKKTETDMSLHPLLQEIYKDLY
Nuclear respiratory factor 1 (Homo sapiens), sequence (Q16656 whole entry, looked up): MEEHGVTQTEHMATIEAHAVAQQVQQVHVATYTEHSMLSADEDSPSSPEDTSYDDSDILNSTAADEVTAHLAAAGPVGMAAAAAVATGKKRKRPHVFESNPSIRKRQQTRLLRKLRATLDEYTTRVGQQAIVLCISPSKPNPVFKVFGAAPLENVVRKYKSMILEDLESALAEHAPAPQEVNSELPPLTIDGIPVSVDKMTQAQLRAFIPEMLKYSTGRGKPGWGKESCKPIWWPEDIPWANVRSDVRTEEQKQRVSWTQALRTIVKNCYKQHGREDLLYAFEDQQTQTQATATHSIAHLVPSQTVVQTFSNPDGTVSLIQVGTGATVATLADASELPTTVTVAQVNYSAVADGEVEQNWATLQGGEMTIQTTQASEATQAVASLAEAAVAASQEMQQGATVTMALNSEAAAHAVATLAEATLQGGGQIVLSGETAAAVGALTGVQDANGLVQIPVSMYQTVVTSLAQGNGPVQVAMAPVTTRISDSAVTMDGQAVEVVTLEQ
human Peroxisome Proliferator-activated Receptor alpha (PPARa), PPARA (gene 5465), sequence (Q07869 whole entry, looked up, the tested form may be a part): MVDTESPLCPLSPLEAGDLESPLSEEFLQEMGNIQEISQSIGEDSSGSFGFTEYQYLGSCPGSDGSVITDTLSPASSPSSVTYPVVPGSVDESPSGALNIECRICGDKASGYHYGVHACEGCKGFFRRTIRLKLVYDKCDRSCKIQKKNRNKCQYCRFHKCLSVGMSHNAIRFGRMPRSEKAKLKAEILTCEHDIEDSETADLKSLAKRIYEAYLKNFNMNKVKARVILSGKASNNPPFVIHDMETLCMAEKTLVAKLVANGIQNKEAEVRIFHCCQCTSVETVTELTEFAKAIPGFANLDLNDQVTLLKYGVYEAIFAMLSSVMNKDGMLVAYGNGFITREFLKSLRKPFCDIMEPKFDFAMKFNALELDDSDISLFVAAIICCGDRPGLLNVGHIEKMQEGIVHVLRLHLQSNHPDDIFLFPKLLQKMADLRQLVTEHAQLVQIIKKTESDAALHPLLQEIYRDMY
Myc proto-oncogene protein (Homo sapiens), sequence (P01106 whole entry, looked up): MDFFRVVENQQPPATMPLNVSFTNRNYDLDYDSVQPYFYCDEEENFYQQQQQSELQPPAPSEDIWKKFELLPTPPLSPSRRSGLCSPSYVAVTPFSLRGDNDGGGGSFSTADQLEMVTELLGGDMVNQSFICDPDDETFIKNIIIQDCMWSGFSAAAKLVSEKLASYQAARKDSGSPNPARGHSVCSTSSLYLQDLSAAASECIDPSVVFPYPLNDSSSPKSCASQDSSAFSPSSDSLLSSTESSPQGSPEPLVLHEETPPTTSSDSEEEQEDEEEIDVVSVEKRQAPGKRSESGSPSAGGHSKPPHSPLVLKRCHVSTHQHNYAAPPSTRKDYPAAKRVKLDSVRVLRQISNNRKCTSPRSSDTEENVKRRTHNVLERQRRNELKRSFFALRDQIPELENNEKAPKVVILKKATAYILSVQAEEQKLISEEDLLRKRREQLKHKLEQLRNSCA
human Peroxisome Proliferator-activated Receptor delta (PPARd), PPARD (gene 5467), sequence (Q03181 whole entry, looked up, the tested form may be a part): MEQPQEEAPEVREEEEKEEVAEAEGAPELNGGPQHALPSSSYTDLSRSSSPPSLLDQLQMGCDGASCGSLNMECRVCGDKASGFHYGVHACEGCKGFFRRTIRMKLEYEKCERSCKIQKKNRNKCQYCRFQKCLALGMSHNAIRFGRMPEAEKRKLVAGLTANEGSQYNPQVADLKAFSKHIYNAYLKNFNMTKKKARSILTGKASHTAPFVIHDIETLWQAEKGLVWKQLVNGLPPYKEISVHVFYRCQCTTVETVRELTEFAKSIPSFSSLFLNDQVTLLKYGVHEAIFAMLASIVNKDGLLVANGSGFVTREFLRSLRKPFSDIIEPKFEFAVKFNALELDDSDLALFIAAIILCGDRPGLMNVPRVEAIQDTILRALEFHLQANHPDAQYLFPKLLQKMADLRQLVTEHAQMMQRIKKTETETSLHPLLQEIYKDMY
Nuclear receptor subfamily 1 group I member 2 (Homo sapiens), sequence (O75469 whole entry, looked up, the tested form may be a part): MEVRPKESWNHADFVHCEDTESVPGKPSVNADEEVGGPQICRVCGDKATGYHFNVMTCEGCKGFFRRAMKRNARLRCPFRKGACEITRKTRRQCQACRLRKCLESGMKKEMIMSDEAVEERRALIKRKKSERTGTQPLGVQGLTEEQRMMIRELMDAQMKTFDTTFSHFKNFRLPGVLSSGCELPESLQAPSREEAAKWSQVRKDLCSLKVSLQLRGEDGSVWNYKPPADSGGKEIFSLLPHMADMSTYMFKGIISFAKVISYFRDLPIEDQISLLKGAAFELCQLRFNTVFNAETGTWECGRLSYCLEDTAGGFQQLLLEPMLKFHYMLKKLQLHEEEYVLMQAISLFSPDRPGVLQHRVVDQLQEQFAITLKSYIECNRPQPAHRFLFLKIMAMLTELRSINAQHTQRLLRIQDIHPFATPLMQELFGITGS
human Retinoic Acid Receptor gamma (RARg), RARG (gene 5916), sequence (P13631 whole entry, looked up, the tested form may be a part): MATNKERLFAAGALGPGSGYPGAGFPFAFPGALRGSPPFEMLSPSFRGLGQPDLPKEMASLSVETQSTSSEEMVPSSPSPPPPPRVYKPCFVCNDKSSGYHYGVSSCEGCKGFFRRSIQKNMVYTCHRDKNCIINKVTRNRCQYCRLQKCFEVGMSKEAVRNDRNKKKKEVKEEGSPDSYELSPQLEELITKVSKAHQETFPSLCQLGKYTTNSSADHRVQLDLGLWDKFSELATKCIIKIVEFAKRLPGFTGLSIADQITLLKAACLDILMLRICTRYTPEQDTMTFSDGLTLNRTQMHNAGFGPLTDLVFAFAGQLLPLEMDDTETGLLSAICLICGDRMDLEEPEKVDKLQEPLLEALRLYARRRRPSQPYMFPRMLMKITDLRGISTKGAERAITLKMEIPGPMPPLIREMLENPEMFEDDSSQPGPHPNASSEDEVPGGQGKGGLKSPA
Retinoic acid receptor alpha (Homo sapiens), sequence (P10276 whole entry, looked up, the tested form may be a part): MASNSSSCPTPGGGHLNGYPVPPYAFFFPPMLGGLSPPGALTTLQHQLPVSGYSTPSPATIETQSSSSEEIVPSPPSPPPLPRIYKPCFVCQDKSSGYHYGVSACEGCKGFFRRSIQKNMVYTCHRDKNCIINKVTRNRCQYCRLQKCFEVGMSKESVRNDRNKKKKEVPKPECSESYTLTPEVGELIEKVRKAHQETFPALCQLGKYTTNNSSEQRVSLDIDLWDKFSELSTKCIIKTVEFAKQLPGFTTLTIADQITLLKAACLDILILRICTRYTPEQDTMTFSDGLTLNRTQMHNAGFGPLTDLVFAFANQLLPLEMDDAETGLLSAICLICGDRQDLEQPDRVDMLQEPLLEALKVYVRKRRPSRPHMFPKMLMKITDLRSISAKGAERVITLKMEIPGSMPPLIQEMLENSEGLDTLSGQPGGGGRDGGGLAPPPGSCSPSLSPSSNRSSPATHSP
Cellular tumor antigen p53 (Homo sapiens), sequence (P04637 whole entry, looked up): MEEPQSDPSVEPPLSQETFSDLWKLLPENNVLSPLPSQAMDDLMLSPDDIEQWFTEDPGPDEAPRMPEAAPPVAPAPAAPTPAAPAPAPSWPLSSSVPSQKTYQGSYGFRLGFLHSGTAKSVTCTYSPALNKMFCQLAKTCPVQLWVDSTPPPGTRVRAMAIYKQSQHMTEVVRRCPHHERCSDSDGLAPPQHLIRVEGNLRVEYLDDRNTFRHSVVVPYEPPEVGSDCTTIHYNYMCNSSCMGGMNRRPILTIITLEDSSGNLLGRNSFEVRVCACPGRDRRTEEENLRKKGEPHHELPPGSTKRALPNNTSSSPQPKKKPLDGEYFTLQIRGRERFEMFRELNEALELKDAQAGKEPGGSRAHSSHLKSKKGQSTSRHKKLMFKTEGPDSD

O=C(O)C(F)(F)C(F)(F)C(F)(F)C(F)(F)C(F)(F)C(F)(F)C(F)(F)C(F)(F)Cl
inactive: [1] | [2] | [3] | [4] | [5] | [7] | [8] | [10] | [11] | [13] | [14]
active: [5] 12.7 µM | [6] 50 µM and 57.9 µM | [7] 44.9 µM | [8] 49.9 µM | [9] 20.2 µM and 18.8 µM | [12] 31.1 µM and 34.1 µM | [13] 50 µM

CCCCCCCCC(F)(F)C(F)(F)C(F)(F)C(F)(F)C(F)(F)C(F)(F)F
active: [2] 36 µM | [6] 89.3 µM
inactive: [1] | [3] | [4] | [5] | [15] | [7] | [8] | [9] | [10] | [11] | [16] | [17] | [12] | [14]

CCCCCCCOC(=O)c1ccccc1C(=O)OCCCCCCC
inactive: [1] | [2] | [3] | [4] | [5] | [6] | [15] | [7] | [18] | [8] | [9] | [10] | [11] | [14]
active: [12] 10.8 µM | [13] 6.29 µM

O=C(O)C(F)(F)C(F)(F)OC(F)(F)F
inactive: [1] | [2] | [3] | [4] | [5] | [6] | [15] | [19] | [7] | [18] | [8] | [9] | [11] | [16] | [17] | [12] | [13] | [14]

C#C[C@]1(O)CC[C@H]2[C@@H]3CCc4cc(OC)ccc4[C@H]3CC[C@@]21C
active: [5] 18 µM | [8] 2.22 µM | [20] 31.1 µM | [13] 4.66 µM
inactive: [1] | [2] | [3] | [4] | [6] | [15] | [7] | [18] | [9] | [11] | [16] | [12] | [14]

CCCCCCCCCCCCCCCC[N+](C)(C)Cc1ccccc1
inactive: [1] | [2] | [4] | [5] | [6] | [15] | [16] | [17] | [13]
active: [3] 25.1 µM | [7] 20 µM | [18] 8.49 µM | [8] 6.55 µM | [9] 45 µM | [11] 2.35 µM | [20] 0.604 µM | [12] 60.2 µM | [14] 49.9 µM
